Data taken from PubChem BioAssay AID1159580 (chemical genetic matrix, 2015).
“And” between values parts separate entries of the source, which are not always exact repeats. Equal values may be shown once. Among all 5,500 compounds or so, about 2,000 (36%) were called active. About 18% were inconclusive and are not listed. Rule as the data show it: active = normalized growth mostly below about 0.91 (no sharp cut-off); inconclusive = no clear call, values can overlap the other calls; inactive = mostly above about 0.92. The list shows a part of the results.

Assay: chemical genetic growth profiling, strain panel (AID 1159580);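 also: tested at 20 µM; growth read once vehicle control cultures reached saturation at 30 °C; 1 = growth at the plate median or of vehicle wells; lower values mean less growth of the strain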
Settings: growth OD

Measured: normalized growth

O=c1n(CCCN2CCN(c3cccc(Cl)c3)CC2)nc2ccccn12
inactive: S. cerevisiae deletion strains, locus YJR066W, strain TOR1, active compounds read low 0.943 | S. cerevisiae deletion strains, locus YJR075W, strain HOC1, active compounds read low 0.94 and 0.981 | S. cerevisiae deletion strains, locus YKL009W, strain mrt4, active compounds read low 0.967 | S. cerevisiae deletion strains, locus YKL068W, active compounds read low 0.989 | S. cerevisiae deletion strains, locus YKL085W, strain MDH1 (second series), active compounds read low 0.992 | S. cerevisiae deletion strains, locus YKL085W, strain MDH1, active compounds read low 0.992 | S. cerevisiae deletion strains, locus YKL160W, strain elf1, active compounds read low 0.986 | S. cerevisiae deletion strains, locus YKL190W, strain CNB1, active compounds read low 0.986 | S. cerevisiae deletion strains, locus YKR001C, strain vps1, active compounds read low 0.972 | S. cerevisiae deletion strains, locus YKR026C, strain gcn3, active compounds read low 0.984 | S. cerevisiae deletion strains, locus YKR091W, strain srl3, active compounds read low 0.993 | S. cerevisiae deletion strains, locus YLL001W, strain dnm1, active compounds read low 0.986 | S. cerevisiae deletion strains, locus YLL026W, active compounds read low 0.986 | S. cerevisiae deletion strains, locus YLL041C, strain sdh2, active compounds read low 0.994 | S. cerevisiae deletion strains, locus YLR027C, strain aat2, active compounds read low 0.979 | S. cerevisiae deletion strains, locus YLR039C, strain RIC1, active compounds read low 0.975 | S. cerevisiae deletion strains, locus YLR058C, strain SHM2, active compounds read low 0.964 | S. cerevisiae deletion strains, locus YLR102C, strain apc9, active compounds read low 0.993 | S. cerevisiae deletion strains, locus YLR113W, strain HOG1, active compounds read low 1 | S. cerevisiae deletion strains, locus YLR221C, strain rsa3, active compounds read low 0.985 | S. cerevisiae deletion strains, locus YLR258W, strain gsy2, active compounds read low 0.99 | S. cerevisiae deletion strains, locus YLR262C, strain YPT6 (second series), active compounds read low 0.965 | S. cerevisiae deletion strains, locus YLR262C, strain YPT6, active compounds read low 0.948 | S. cerevisiae deletion strains, locus YLR268W, strain sec22, active compounds read low 0.98 | S. cerevisiae deletion strains, locus YLR320W, strain mms22, active compounds read low 0.966 | S. cerevisiae deletion strains, locus YLR330W, strain CHS5, active compounds read low 0.989 | S. cerevisiae deletion strains, locus YLR342W, strain FKS1 (second series), active compounds read low 1.04 | S. cerevisiae deletion strains, locus YLR342W, strain FKS1, active compounds read low 0.983 | S. cerevisiae deletion strains, locus YLR357W, strain rsc2, active compounds read low 0.932 | S. cerevisiae deletion strains, locus YLR370C, strain arc18, active compounds read low 0.982 | S. cerevisiae deletion strains, locus YLR371W, strain rom2, active compounds read low 0.994 | S. cerevisiae deletion strains, locus YLR384C, strain iki3, active compounds read low 0.983 | S. cerevisiae deletion strains, locus YLR418C, strain cdc73, active compounds read low 1 | S. cerevisiae deletion strains, locus YML016C, strain PPZ1, active compounds read low 0.98 | S. cerevisiae deletion strains, locus YML032C, strain rad52, active compounds read low 0.979 | S. cerevisiae deletion strains, locus YML120C, strain ndi1, active compounds read low 0.977 | S. cerevisiae deletion strains, locus YML124C, strain tub3, active compounds read low 0.989 | S. cerevisiae deletion strains, locus YMR058W, strain fet3, active compounds read low 0.976 | S. cerevisiae deletion strains, locus YMR078C, strain ctf18, active compounds read low 0.995 | S. cerevisiae deletion strains, locus YMR125W, strain sto1, active compounds read low 0.969 | S. cerevisiae deletion strains, locus YMR129W, active compounds read low 0.984 | S. cerevisiae deletion strains, locus YMR205C, strain PFK2, active compounds read low 0.964 | S. cerevisiae deletion strains, locus YMR223W, strain ubp8, active compounds read low 1.01 | S. cerevisiae deletion strains, locus YMR231W, strain pep5, active compounds read low 0.989 | S. cerevisiae deletion strains, locus YMR263W, strain SAP30, active compounds read low 0.983 | S. cerevisiae deletion strains, locus YMR307W, strain GAS1, active compounds read low 1.08 and 1.01 | S. cerevisiae deletion strains, locus YNL067W, strain RPL9B, active compounds read low 0.969 | S. cerevisiae deletion strains, locus YNL071W, strain lat1, active compounds read low 0.963 | S. cerevisiae deletion strains, locus YNL153C, strain GIM3, active compounds read low 0.945 | S. cerevisiae deletion strains, locus YNL175C, strain NOP13, active compounds read low 0.999 | S. cerevisiae deletion strains, locus YNL183C, strain NPR1, active compounds read low 0.943 | S. cerevisiae deletion strains, locus YNL197C, strain WHI3, active compounds read low 1 | S. cerevisiae deletion strains, locus YNL209W, strain ssb2, active compounds read low 0.989 | S. cerevisiae deletion strains, locus YNL224C, strain SQS1, active compounds read low 0.998 | S. cerevisiae deletion strains, locus YNL233W, strain BNI4, active compounds read low 0.956 | S. cerevisiae deletion strains, locus YNL248C, strain rpa49, active compounds read low 0.976 | S. cerevisiae deletion strains, locus YNL250W, strain rad50, active compounds read low 0.973 | S. cerevisiae deletion strains, locus YNL271C, strain bni1, active compounds read low 0.986 | S. cerevisiae deletion strains, locus YNL298W, strain CLA4, active compounds read low 0.999 | S. cerevisiae deletion strains, locus YNL307C, strain MCK1, active compounds read low 0.993 | S. cerevisiae deletion strains, locus YNL322C, strain KRE1 (second series), active compounds read low 0.964 | S. cerevisiae deletion strains, locus YNL322C, strain KRE1, active compounds read low 0.997 | S. cerevisiae deletion strains, locus YNR049C, strain mso1, active compounds read low 0.979 | S. cerevisiae deletion strains, locus YNR052C, strain pop2, active compounds read low 0.992 | S. cerevisiae deletion strains, locus YOL006C, strain TOP1, active compounds read low 0.781 | S. cerevisiae deletion strains, locus YOL012C, strain htz1 1.02 | S. cerevisiae deletion strains, locus YOL147C, strain pex11, active compounds read low 0.992 | S. cerevisiae deletion strains, locus YOR001W, strain rrp6, active compounds read low 0.991 | S. cerevisiae deletion strains, locus YOR061W, strain CKA2, active compounds read low 0.965 | S. cerevisiae deletion strains, locus YOR069W, strain VPS5, active compounds read low 0.987 | S. cerevisiae deletion strains, locus YOR070C, strain gyp1, active compounds read low 0.974 | S. cerevisiae deletion strains, locus YOR080W, strain dia2, active compounds read low 0.975 | S. cerevisiae deletion strains, locus YOR083W, strain WHI5 (second series), active compounds read low 1.02 | S. cerevisiae deletion strains, locus YOR083W, strain WHI5, active compounds read low 0.984 | S. cerevisiae deletion strains, locus YOR106W, strain vam3, active compounds read low 0.977 | S. cerevisiae deletion strains, locus YOR136W, strain idh2, active compounds read low 0.983 | S. cerevisiae deletion strains, locus YOR144C, strain elg1, active compounds read low 0.996 | S. cerevisiae deletion strains, locus YOR184W, strain ser1, active compounds read low 0.992 | S. cerevisiae deletion strains, locus YOR231W, strain MKK1, active compounds read low 1 | S. cerevisiae deletion strains, locus YOR265W, strain rbl2, active compounds read low 0.969 | S. cerevisiae deletion strains, locus YOR270C, strain vph1, active compounds read low 0.902 | S. cerevisiae deletion strains, locus YOR290C, strain snf2, active compounds read low 0.939 | S. cerevisiae deletion strains, locus YOR316C, strain cot1, active compounds read low 0.99 | S. cerevisiae deletion strains, locus YPL051W, strain arl3, active compounds read low 0.982 | S. cerevisiae deletion strains, locus YPL078C, strain atp4, active compounds read low 0.975 | S. cerevisiae deletion strains, locus YPL106C, strain sse1, active compounds read low 0.971 | S. cerevisiae deletion strains, locus YPL240C, strain hsp82, active compounds read low 0.984 | S. cerevisiae deletion strains, locus YPL241C, strain CIN2, active compounds read low 0.997 | S. cerevisiae deletion strains, locus YPL256C, strain CLN2, active compounds read low 1.01 | S. cerevisiae deletion strains, locus YPR119W, strain clb2, active compounds read low 0.99 | S. cerevisiae deletion strains, locus YPR141C, strain kar3, active compounds read low 0.984 | S. cerevisiae deletion strains, locus YPR163C, strain tif3, active compounds read low 0.991 | S. cerevisiae deletion strains, locus YPR167C, strain met16, active compounds read low 1 | S. cerevisiae deletion strains, strain wtn01, active compounds read low 1.03 | S. cerevisiae strains, strain wild type, active compounds read low 0.979
